Measurements published in PubChem BioAssay (NCATS).
Results filed as inconclusive are left out. Where a call stands in place of a potency, no number is given. Active and inactive are the calls of the source. The call rests on the fitted dose curve. Numbered stars: 1 amine (or outer) side, 2 acyl side, 3 side chain; on linkers, the order of the positions; unused ones are H or OH. Bridge positions count the residues as written; N and C are the ends. Square brackets hold non-standard residues; d marks the D form. Peptide text beside a SMILES is read from it. I, II: the chains in the order shown. Actinocin(9to1) = Cc1c2oc3c(C)ccc(C(=O)[*:1])c3nc-2c(C(=O)[*:2])c(N)c1=O; NMeV = CN[C@H](C(=O)O)C(C)C; Sar = CNCC(=O)O

Assay: Primary qHTS for Huh7 cytotoxicity: counterscreen for inhibitors of MERS-S pseudotyped particle cell entry (AID 1479147)
Details: cell viability read-out; series mostly up to 57.1 µM

SMILES	Potency
COc1cc2c(cc1OC)C(=O)C(CC1CCN(Cc3ccccc3)CC1)C2 (stereo not drawn)	inactive
CC(CN(C)C)CN1c2ccccc2CCc2ccccc21 (stereo not drawn)	inactive
CC(CN1c2ccccc2Sc2ccccc21)N(C)C (stereo not drawn)	inactive
CN(C)CCC=C1c2ccccc2C=Cc2ccccc21	inactive
COc1ccccc1OCCNCC(O)COc1cccc2[nH]c3ccccc3c12 (stereo not drawn)	inactive
OCCOCCN1CCN(C(c2ccccc2)c2ccc(Cl)cc2)CC1 (stereo not drawn)	inactive
Cc1ccccc1C(OCCN(C)C)c1ccccc1 (stereo not drawn)	inactive
CN1CCC(=C2c3ccccc3C=Cc3ccccc32)CC1	inactive
COc1cc2nc(N3CCN(C(=O)C4COc5ccccc5O4)CC3)nc(N)c2cc1OC (stereo not drawn)	inactive
CNCCCN1c2ccccc2CCc2ccccc21	inactive
CN(C)CCC=C1c2ccccc2CCc2ccccc21	inactive
CN(C)CCCN1c2ccccc2Sc2ccc(Cl)cc21	inactive
COc1ccc(OC)c(C(O)CNC(=O)CN)c1 (stereo not drawn)	inactive
CCc1ccc(CCOc2ccc(CC3SC(=O)NC3=O)cc2)nc1 (stereo not drawn)	inactive

Assay: Primary qHTS for inhibitors of MERS-S pseudo-typed particle cell entry (AID 1479149); further: nearly all actives have a fitted effect of over 60% in size; further: potency means the concentration at half of the fitted maximal effect
Details: MERS-S pseudotyped particle entry, luciferase; series mostly up to 57.1 µM

SMILES	Potency
Nc1nc(=S)c2[nH]cnc2[nH]1	inactive
CCN(CC)C(=S)SSC(=S)N(CC)CC	inactive
CN1CCc2cccc3c2[C@H]1Cc1ccc(O)c(O)c1-3	inactive
CCC1=C[C@@H]2CN(C1)Cc1c([nH]c3ccccc13)[C@@](C(=O)OC)(c1cc3c(cc1OC)N(C)[C@H]1[C@@](O)(C(=O)OC)[C@H](OC(C)=O)[C@]4(CC)C=CCN5CC[C@]31[C@@H]54)C2	3.16 µM (active)
COC1=CC(=O)C[C@@H](C)[C@]12Oc1c(Cl)c(OC)cc(OC)c1C2=O	inactive
CN1CCN(CCCN2c3ccccc3Sc3ccc(C(F)(F)F)cc32)CC1	28.2 µM (active)
CN(Cc1cnc2nc(N)nc(N)c2n1)c1ccc(C(=O)N[C@@H](CCC(=O)O)C(=O)O)cc1	inactive
CCC(C)n1ncn(-c2ccc(N3CCN(c4ccc(OC[C@H]5CO[C@](Cn6cncn6)(c6ccc(Cl)cc6Cl)O5)cc4)CC3)cc2)c1=O (stereo partly drawn)	2.51 µM (active)
CC(=O)Oc1ccccc1C(=O)Nc1ncc([N+](=O)[O-])s1	5.62 µM (active)
CNCC[C@H](Oc1cccc2ccccc12)c1cccs1	25.1 µM (active)

Assay: Primary qHTS for Vero E6 cytotoxicity: counterscreen for inhibitors of SARS-S pseudo-typed particle cell entry (AID 1479150); further: potency means the concentration at half of the fitted maximal effect
Details: cell viability; series mostly up to 57.1 µM

SMILES	Potency
CSc1ccc2c(c1)N(CCC1CCCCN1C)c1ccccc1S2 (stereo not drawn)	inactive
CNCCC(Oc1ccc(C(F)(F)F)cc1)c1ccccc1 (stereo not drawn)	inactive
COc1cc2c(cc1OC)C(=O)C(CC1CCN(Cc3ccccc3)CC1)C2 (stereo not drawn)	inactive
CNCCCC1c2ccccc2C=Cc2ccccc21	inactive
CC(CN(C)C)CN1c2ccccc2CCc2ccccc21 (stereo not drawn)	inactive
CCCNCC(O)COc1ccccc1C(=O)CCc1ccccc1 (stereo not drawn)	inactive
CCc1nn(CCCN2CCN(c3cccc(Cl)c3)CC2)c(=O)n1CCOc1ccccc1	inactive
CC(CN1c2ccccc2Sc2ccccc21)N(C)C (stereo not drawn)	inactive
CN(C)CCC=C1c2ccccc2C=Cc2ccccc21	inactive
O=C(CCCN1CCC(O)(c2ccc(Cl)cc2)CC1)c1ccc(F)cc1	inactive
CN1CCc2cccc3c2[C@H]1Cc1ccc(O)c(O)c1-3	inactive
COc1ccccc1OCCNCC(O)COc1cccc2[nH]c3ccccc3c12 (stereo not drawn)	inactive
CN(C)C(=O)C(CCN1CCC(O)(c2ccc(Cl)cc2)CC1)(c1ccccc1)c1ccccc1	inactive
OCCN1CCN(CCCN2c3ccccc3Sc3ccc(C(F)(F)F)cc32)CC1	inactive
OCCOCCN1CCN(C(c2ccccc2)c2ccc(Cl)cc2)CC1 (stereo not drawn)	inactive
Cc1ccccc1C(OCCN(C)C)c1ccccc1 (stereo not drawn)	inactive
CN1CCC(=C2c3ccccc3C=Cc3ccccc32)CC1	inactive
COC1=CC(=O)C[C@@H](C)[C@]12Oc1c(Cl)c(OC)cc(OC)c1C2=O	inactive
CN1CCN(CCCN2c3ccccc3Sc3ccc(C(F)(F)F)cc32)CC1	inactive
COc1cc2nc(N3CCN(C(=O)C4COc5ccccc5O4)CC3)nc(N)c2cc1OC (stereo not drawn)	inactive
CNCCCN1c2ccccc2CCc2ccccc21	inactive
CCC(C)n1ncn(-c2ccc(N3CCN(c4ccc(OC[C@H]5CO[C@](Cn6cncn6)(c6ccc(Cl)cc6Cl)O5)cc4)CC3)cc2)c1=O (stereo partly drawn)	inactive
CC(=O)Oc1ccccc1C(=O)Nc1ncc([N+](=O)[O-])s1	28.2 µM (active)
CN(C)CCC=C1c2ccccc2CCc2ccccc21	inactive
CN(C)CCCN1c2ccccc2Sc2ccc(Cl)cc21	inactive
COc1ccc(OC)c(C(O)CNC(=O)CN)c1 (stereo not drawn)	inactive
CCc1ccc(CCOc2ccc(CC3SC(=O)NC3=O)cc2)nc1 (stereo not drawn)	inactive
CNCC[C@H](Oc1cccc2ccccc12)c1cccs1	inactive
Cc1c2oc3c(C)ccc(C(=O)N[C@@H]4C(=O)N[C@H](C(C)C)C(=O)N5CCC[C@H]5C(=O)N(C)CC(=O)N(C)[C@@H](C(C)C)C(=O)O[C@@H]4C)c3nc-2c(C(=O)N[C@@H]2C(=O)N[C@H](C(C)C)C(=O)N3CCC[C@H]3C(=O)N(C)CC(=O)N(C)[C@@H](C(C)C)C(=O)O[C@@H]2C)c(N)c1=O (I: T[dV]P[Sar][NMeV] / II: T[dV]P[Sar][NMeV]; ester I:1-I:C, II:1-II:C; linker I:N-II:N via Actinocin(9to1))	inactive
